Screen size: about 63,000 compounds; about 1,100 (1.7%) were called active. The sample holds actives, similar compounds and a random draw of the others, so the mix is not that of the screen. Results with a measured potency or affinity are listed apart. Unmarked numbers belong to inactive results.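 How the source made its calls: active means compounds whose percent cytotoxicity in the single-dose primary screen, scaled between solvent and toxic-drug controls, exceeds 50; inactive means the rest.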

This test can be described thus: viability loss of HPDE-C7K cells – cell-based, fluorescence, HTS, primary screen (AID 431).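 Further: 0% = DMSO solvent wells and 100% = doxorubicin-treated wells.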 The following applies: HPDE-C7K KRASV12 cells, Alamar Blue viability, 48 h; at 10 µM; hits give high values.
On to `O=C(CCC1CCCC1)Nc1ccon1`, for which the cytotoxicity was -5.5%.

On to `COCCNC(=O)CN1CCC(NC(=O)Nc2ccccc2)CC1`, for which the cytotoxicity is -1%.

As to `Cc1ccc2[nH]c(=O)c(CN(Cc3ccccc3)Cc3nnnn3C3CCCC3)cc2c1`, the cytotoxicity was 47.8%.

Regarding `Nc1nonc1C(=O)NCCNCc1cc(Br)ccc1OCc1ccccc1F`, the cytotoxicity was 17.1%.

`Cc1cc(Nc2ccccc2C(=O)O)nc2nc3ccccc3c(=O)n12`: the cytotoxicity was -5.3%.

Take `OCCN1CCN(c2nc(-c3ccccc3)c3cc(Cl)ccc3n2)CC1`: the cytotoxicity is 130% (active).

Turning to `CC(=O)c1cccc(NC(=O)NC(C)c2ccncc2)c1` (stereo not given), the cytotoxicity was -4.4%.

With `CCOC(=O)N1CCN(C(=O)c2ccc3c(c2)NC(=O)C(N2CCOCC2)S3)CC1` (stereo not given), the cytotoxicity is -7.4%.

Consider `CC(=O)Nc1cc2c(cc1C(=O)c1ccc(C)cc1)OCCO2`, for which the cytotoxicity was 0.7%.

`CCOC(=O)Cn1c(=O)n(Cc2ccco2)c(=O)c2ccc(C(=O)NCCc3ccccc3)cc21`: the cytotoxicity is 7.3%.

With `O=C(O)c1ccc(NS(=O)(=O)c2ccc3c(c2)OCCO3)cc1`, the cytotoxicity was 1.7%.

On to `COc1cc(C)c(CNc2ccc(OC)c(OC)c2)cc1C`, for which the cytotoxicity was 21.6%.

For the compound `CC1(C)CC(=O)C2=C(C1)NC(SCC(=O)Nc1ccccc1)=C(C#N)C2c1ccco1` (stereo not given), the cytotoxicity was -6.1%.

Turning to `CCOc1ccccc1C(=O)N1CCN(c2cccc(Cl)c2)CC1`, the cytotoxicity was 65.8% (active).

Consider `O=C(COc1ccc(F)c(Cl)c1)c1ccc[nH]1`, for which the cytotoxicity was -3.1%.

Turning to `CCN(CC)c1ccc(NC(=O)c2cnc3ccccn3c2=O)c(C)c1`, the cytotoxicity is 3.9%.

As to `COC(=O)c1ccc(CSc2nnc(Nc3ccccc3OC)s2)o1`, the cytotoxicity was 44.9%.

On to `Cc1ccc(-c2nnn(CC(=O)N(Cc3cccs3)C(C(=O)NC(C)(C)C)c3ccc(C)o3)n2)o1` (stereo not given), for which the cytotoxicity was 21.3%.

As for `CCCn1c(=O)c2ccccc2n2c(SCCOc3ccc(OC)cc3)nnc12`, the cytotoxicity was -17.4%.

`CCCSCCCNC(=O)Cn1cc2c(n1)CCC(C)C2` (stereo not given): the cytotoxicity was 4.6%.

For `COc1ccccc1NC(=O)Cc1noc(CSc2cc(C)c3ccccc3n2)n1`, the cytotoxicity was -4.4%.

Regarding `O=C(Nc1ccccc1C(=O)O)c1ncn[nH]1`, the cytotoxicity was -10%.

Consider `CC1Cc2cc(-c3csc(NC(=O)Cc4cccs4)n3)ccc2N1S(C)(=O)=O` (stereo not given), for which the cytotoxicity was 61.4% (active).

Consider `O=C(CN(Cc1ccco1)C(=O)CNS(=O)(=O)c1ccc(Cl)cc1)NCc1ccc(F)cc1`, for which the cytotoxicity was 77.7% (active).

Regarding `O=C(CSc1c2c(nc3ccc(Cl)cc13)CCCC2)N1CCN(C(=O)c2ccco2)CC1`, the cytotoxicity was 105% (active).

The values above are taken from PubChem BioAssay AID431 (Sanford-Burnham Center for Chemical Genomics, 2006).
